{
  "source": "PubChem BioAssay AID1345085",
  "about": "(National Center for Advancing Translational Sciences (NCATS), 2018)",
  "note": "Results filed as inconclusive are left out. Calls of active or inactive are those of the source. The call rests on the fitted dose curve; in most records, active means well fitted cell-killing curve with a large enough effect; inconclusive means small, poorly fitted or top-dose-only effect, or effect the other way; inactive means no such curve, though single readings can be large or run the other way. On the % scale 0 is the no-effect control and ±100 the full control effect; potency means the concentration at half of the fitted maximal effect.",
  "data": [
    {"test_system": "HeLa", "assay": "Confirmatory qHTS for gynecologic anti-cancer compounds from libraries of approved drugs and bioactive compounds; further: nearly all actives have a fitted effect of over 55% in size", "conditions": "gynecologic cancer cell panel viability, ATPlite luminescence, 48 h; series mostly up to 57.6 µM; activity change, negative = viability loss: at the top concentration", "outline": "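IC50 values derive from an ATPlite ATP-content luminescence assay following 48 h treatment at 37 C. Each compound ran as an 11-concentration, threefold series (57.5 uM to 0.977 nM); HEK 293T served as control line for selectivity index.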", "values": [
      {"smiles": "Cc1c(NC(=O)OCC2COCCN2)cn2ncnc(Nc3ccc4c(cnn4Cc4cccc(F)c4)c3)c12", "note": "(stereo unspecified)", "Potency": "34.3 µM (active)"},
      {"smiles": "Cc1ccc(C(=O)Nc2ccc(Oc3cc4cnn(C)c4cc3-c3cn[nH]c3)c(F)c2)c(=O)n1-c1ccc(F)cc1", "Potency": "8.63 µM (active)"},
      {"smiles": "Cc1ccc(C(=O)Nc2cccc(C(F)(F)F)c2)cc1-c1ccc2nc(NCCN3CCOCC3)ncc2c1", "Potency": "7.69 µM (active)"},
      {"smiles": "CCc1c2c(nc3ccc(OC(=O)N4CCC(N5CCCCC5)CC4)cc13)-c1cc3c(c(=O)n1C2)COC(=O)[C@]3(O)CC", "activity change, negative = viability loss": "-8.27% (inactive)"},
      {"smiles": "NC(=O)Nc1cc(-c2cccc(F)c2)sc1C(=O)NC1CCCNC1", "note": "(stereo unspecified)", "Potency": "1.22 µM (active)"},
      {"smiles": "COc1cc(C(=O)N2CCC(N3CCN(C)CC3)CC2)ccc1Nc1ncc2c(n1)N(C)c1ccccc1C(=O)N2C", "Potency": "17.2 µM (active)"},
      {"smiles": "CC(=O)c1cnc2ccc(-c3cc(Cl)c(O)c(Cl)c3)nc2c1NC1CCC(CN(C)C)CC1", "note": "(stereo unspecified)", "Potency": "0.0993 µM (active)"},
      {"smiles": "CC(=O)OC12COC1CC(O)C1(C)C(=O)C(O)C3=C(C)C(OC(=O)C(O)C(NC(=O)OC(C)(C)C)c4ccccc4)CC(O)(C(OC(=O)c4ccccc4)C21)C3(C)C", "note": "(stereo unspecified)", "Potency": "0.0097 µM (active)"},
      {"smiles": "C[C@@H](Oc1cc(-c2cnn(C3CCNCC3)c2)cnc1N)c1c(Cl)ccc(F)c1Cl", "Potency": "4.32 µM (active)"},
      {"smiles": "CC[C@H](Nc1ncnc2nc[nH]c12)c1nc2cccc(F)c2c(=O)n1-c1ccccc1", "activity change, negative = viability loss": "0.732% [at 10.7 µM] (inactive)"},
      {"smiles": "CC(C)C[C@H](NC(=O)[C@@H](NC(=O)c1cccc(-c2ccccc2)n1)[C@@H](C)O)B(O)O", "Potency": "24.3 µM (active)"},
      {"smiles": "CNCc1ccc(-c2[nH]c3cc(F)cc4c3c2CCNC4=O)cc1", "activity change, negative = viability loss": "-7.25% (inactive)"},
      {"smiles": "CN1CCN(c2ccc(OC(F)(F)F)c(Nc3ncc4c(n3)-c3c(c(C(N)=O)nn3CCO)CC4)c2)CC1", "Potency": "0.0611 µM (active)"},
      {"smiles": "COCCOc1nc(-c2ccc(Cl)c(Cl)c2)n(-c2ccc(NC(=O)CCl)cc2)n1", "Potency": "24.3 µM (active)"},
      {"smiles": "CCn1c(-c2nonc2N)nc2c(C#CC(C)(C)O)ncc(OCC3CCCNC3)c21", "note": "(stereo unspecified)", "Potency": "21.7 µM (active)"},
      {"smiles": "O=C(c1ccc(F)c(F)c1Nc1ccc(I)cc1F)N1CC(O)([C@@H]2CCCCN2)C1", "Potency": "21.7 µM (active)"},
      {"smiles": "Cn1cnc2c(F)c(Nc3ccc(Br)cc3Cl)c(C(=O)NOCCO)cc21", "activity change, negative = viability loss": "-20% (inactive)"},
      {"smiles": "CCC1C(=O)N(C)c2cnc(Nc3ccc(C(=O)NC4CCC(N5CCN(CC6CC6)CC5)CC4)cc3OC)nc2N1C(C)C", "note": "(stereo unspecified)", "Potency": "0.0385 µM (active)"},
      {"smiles": "CC(C)n1c(/C=C/[C@@H](O)C[C@@H](O)CC(=O)O)c(-c2ccc(F)cc2)c2ccccc21", "Potency": "5.44 µM (active)"},
      {"smiles": "Nc1ccccc1NC(=O)c1ccc(CNc2nccc(-c3cccnc3)n2)cc1", "Potency": "1.53 µM (active)"},
      {"smiles": "Cc1cnc(CNC(=O)c2c(=O)c3ccc(N4CCCN(C)CC4)nc3n3c2sc2ccccc23)cn1", "activity change, negative = viability loss": "-3.33% [at 10.7 µM] (inactive)"},
      {"smiles": "CC(C)c1nn(-c2c(Cl)cccc2Cl)c2nc(Cc3ccc(OCCO)cc3)[nH]c(=O)c12", "Potency": "0.122 µM (active)"},
      {"smiles": "Cc1csc(NC(=O)c2sc3nc4c(c(C(F)(F)F)c3c2N)CCC4)n1", "Potency": "1.93 µM (active)"},
      {"smiles": "CCCS(=O)c1ccc2nc(NC(=O)OC)[nH]c2c1", "note": "(stereo unspecified)", "Potency": "24.3 µM (active)"},
      {"smiles": "CC(Oc1ccc2[nH]nc(/C=C/c3cnn(CCO)c3)c2c1)c1c(Cl)cncc1Cl", "note": "(stereo unspecified)", "Potency": "0.172 µM (active)"},
      {"smiles": "CC(=O)NCC(=O)N1C2CCC1c1cc(Nc3ncc(C(F)(F)F)c(NC4CCC4)n3)ccc12", "note": "(stereo unspecified)", "Potency": "1.09 µM (active)"},
      {"smiles": "Cc1cc(Nc2cc(N3CCN(C)CC3)nc(Sc3ccc(NC(=O)C4CC4)cc3)n2)n[nH]1", "Potency": "1.09 µM (active)"},
      {"smiles": "Cc1nc(Nc2n[nH]c3c2CN(C(=O)NC(CN(C)C)c2ccccc2)C3(C)C)c2sccc2n1", "note": "(stereo unspecified)", "Potency": "3.06 µM (active)"},
      {"smiles": "CC(Oc1cc(-n2cnc3ccc(CN4CCN(C)CC4)cc32)sc1C(N)=O)c1ccccc1C(F)(F)F", "note": "(stereo unspecified)", "Potency": "2.43 µM (active)"},
      {"smiles": "Cc1nc(N)nc(N)c1-c1ccc(Cl)c(Cl)c1", "Potency": "3.06 µM (active)"},
      {"smiles": "C[C@]12CCC(=O)C=C1CC[C@@H]1[C@@H]2[C@@H](O)C[C@@]2(C)[C@H]1CC[C@]2(O)C(=O)CO", "activity change, negative = viability loss": "-2.25% (inactive)"},
      {"smiles": "CCn1cc(-c2ccnc3[nH]c(-c4cccc(CN(C)C)c4)cc23)c(-c2ccc(NC(=O)N(C)C)cc2)n1", "Potency": "2.98 µM (active)"},
      {"smiles": "CCN(CC)CCOc1ccc(/C(=C(\\Cl)c2ccccc2)c2ccccc2)cc1", "Potency": "79.4 µM (active)"},
      {"smiles": "CCN1CCN(Cc2ccc(Nc3ncc(F)c(-c4cc(F)c5nc(C)n(C(C)C)c5c4)n3)nc2)CC1", "Potency": "17.2 µM (active)"},
      {"smiles": "Cc1nc(NC(=O)N2CCCC2C(N)=O)sc1-c1ccnc(C(C)(C)C(F)(F)F)c1", "note": "(stereo unspecified)", "Potency": "19.3 µM (active)"},
      {"smiles": "Nc1ccccc1NC(=O)c1ccc(CNC(=O)OCc2cccnc2)cc1", "Potency": "4.32 µM (active)"}
    ]}
  ]
}
